Results from the supplement of paper PMC10338343.
± gives the standard deviation.

Tested on: MILI (PIWIL2) piRISC loaded with L1MC piRNA (26 nt)
Assay: pre-steady-state target cleavage rate (min^-1); guide: L1MC piRNA 5'p-UAACUAAAUACUAUGCAAGCUGUAGG; MIWI and MILI are mouse PIWI proteins and EfPiwi is from a freshwater sponge; tags in brackets are library labels; higher = faster piRNA-guided slicing of the target
Settings: auxiliary factor: 500 nM mouse GTSF1
How it was run: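 A transcribed, DNA-blocked target RNA library […] was incubated at 33 °C for 0–8 or 0–960 min with 1 nM active affinity-purified piRISC carrying one synthetic guide, in HEPES–potassium acetate buffer with or without 500 nM GTSF1 partner protein. Uncleaved targets were then sequenced and normalised to depth and to weakly complementary targets. Data from three trials were pooled, with k3 capped at 0.0001 min^-1, and a burst-and-steady-state fit yielded the pre-steady-state cleavage rate.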
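Also: 1 nM active piRISC with 0.1 nM target library at 33 °C single turnover.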

Going from UCCUGGAUGUCCUUGCAUACUAUUUACUUA to UCCUGGAUGUGCUAGCAUAGUAUUUACUUA, the “pre-steady-state target cleavage rate” value rises from 0.0119 ± 0.0046 to 0.0865 ± 0.019.

UCCUGGAUCAGCUUGCAAAGUAUUUUCAAA and UCCUGGAUGUCCUUGCAUACUAUUAAGUUA are within error of each other in “pre-steady-state target cleavage rate” value: 0.00923 ± 0.0045 for the first, 0.0099 ± 0.0049 for the second.

Compared with UCCUCCUACAGCUUGCAUAGCUAUUUAGUUA, UCCUGGAACAGCUUGCAAAGAAUUUAGUUA is higher in “pre-steady-state target cleavage rate” value: 0.0126 ± 0.0058 for the first, 0.102 ± 0.037 for the second.

UCCUGGUUCAGCUUGCAUAGUAUUUACUUA and UCCUCCUAGUCCUUGCAUAGUAUUUACAAA are within error of each other in “pre-steady-state target cleavage rate” value: 0.0561 ± 0.02 for the first, 0.0299 ± 0.0097 for the second.

UCCUGGAUGUCCUUGCAUAGUAUAAAGUAA and UCCUGGAACAGCUUGCAUAGUAUAAUGUAA are within error of each other in “pre-steady-state target cleavage rate” value: 0.0169 ± 0.0066 for the first, 0.014 ± 0.0065 for the second.

Same assay, conditions: auxiliary factor: none (no GTSF1)

“UCCUGGAUGUCCUUGCAUACAUAAAUCAAA [g12:g19:cont:t1A]” and UCCUGGAUGUCGAUGCAUACUAUUUUGUUA cannot be ordered by “pre-steady-state target cleavage rate” value: < 0.0001 for the first, < 0.0001 for the second.

Going from UCCUGGAUGUCGUUGCAUAGUUAAUAGUUA to UCCUGGAUGUCGAACGUAAGUUUUAGUUA, the “pre-steady-state target cleavage rate” value falls from 0.00434 ± 0.0022 to < 0.0001.

UCCUGGAUGUCGAACCAUUAGUAUUUAGUUA and UCCUGGAUGUCGAUCCAUAGUAUUUUGUUA cannot be ordered by “pre-steady-state target cleavage rate” value: < 0.0001 for the first, < 0.0001 for the second.
